Data: article PMC12820563, “FoxP3 forms a head-to-head dimer in vivo and stabilizes its multimerization on adjacent microsatellites”
The full ranking holds about 16,000 sequences; the median of “rpm ratio (pull-down/input)” is about 0.5, and the highest 2% start at about 5.5. For the sample, the highest values were picked, then their nearest neighbours and some sequences at random.

molecular target: T1, MBP-FoxP3dN (Mus musculus, UniProt Q99JB6 188-423); assay: PD-seq (MBP pull-down with sequencing); 20 mM Tris-HCl pH 7.5, 100 mM NaCl, 1.5 mM MgCl2, 0.4 uM protein, 0.1 uM dsDNA library, 30 min, room temperature, amylose pull-down; high values mean tight binding; details: protein: recombinant; tags: His6-MBP; chain copies: 2; dsDNA, one strand shown
T1 sequence: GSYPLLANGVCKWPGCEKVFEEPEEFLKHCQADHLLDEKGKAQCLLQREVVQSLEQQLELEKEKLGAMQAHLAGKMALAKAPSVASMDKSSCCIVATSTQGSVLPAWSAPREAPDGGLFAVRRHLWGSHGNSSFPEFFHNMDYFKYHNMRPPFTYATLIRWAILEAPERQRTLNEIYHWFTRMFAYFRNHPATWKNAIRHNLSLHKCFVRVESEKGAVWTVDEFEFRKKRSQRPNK
Summary of the method: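 Amylose resin was used to capture complexes formed during 30 min at room temperature in Tris pH 7.5 buffer with NaCl and MgCl2 between 0.4 µM His6-MBP-tagged mouse FoxP3 or FoxP1 fragment lacking the N-terminus, expressed in E. coli, and 0.1 µM Klenow-filled double-stranded degenerate DNA library. After three washes, the DNA was released with proteinase K, barcoded by PCR and sequenced on Illumina. Binding is pooled-replicate reads-per-million enrichment, pull-down over input.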

Sequence | binding signal
GATGATTGTTCTCCCAGCTGATGAATTGTGAATGTCGAGTAAACAAATTTTCCTAATCTTTCTGTTCAAGCGCCATCTAC | 1.32 RPM ratio (pull-down/input)
GATGATTGTTCTCCCAGCTGATGAATTTTTGACATCGAGTAAACAAATTTTCCTAATCTTTCTGTTCAAGCGCCATCTAC | 0.524 RPM ratio (pull-down/input)
GATGATTGTTCTCCCAGCTGATGAATTTGGTGTCTCGAGTAAACAAATTTTCCTAATCTTTCTGTTCAAGCGCCATCTAC | 3.42 RPM ratio (pull-down/input)
GATGATTGTTCTCCCAGCTGATGAATTTTTGGAGTCGAGTAAACAAATTTTCCTAATCTTTCTGTTCAAGCGCCATCTAC | 0.23 RPM ratio (pull-down/input)
GATGATTGTTCTCCCAGCTGATGAATTTCAGCAATCGAGTAAACAAATTTTCCTAATCTTTCTGTTCAAGCGCCATCTAC | 1.94 RPM ratio (pull-down/input)
GATGATTGTTCTCCCAGCTGATGAATTCCCGCCTTCGAGTAAACAAATTTTCCTAATCTTTCTGTTCAAGCGCCATCTAC | 2.93 RPM ratio (pull-down/input)
GATGATTGTTCTCCCAGCTGATGAATTTTTGCACTCGAGTAAACAAATTTTCCTAATCTTTCTGTTCAAGCGCCATCTAC | 0.699 RPM ratio (pull-down/input)
GATGATTGTTCTCCCAGCTGATGAATTATAAAGATCGAGTAAACAAATTTTCCTAATCTTTCTGTTCAAGCGCCATCTAC | 0.233 RPM ratio (pull-down/input)
GATGATTGTTCTCCCAGCTGATGAATTGGTGTGGTCGAGTAAACAAATTTTCCTAATCTTTCTGTTCAAGCGCCATCTAC | 1.32 RPM ratio (pull-down/input)
GATGATTGTTCTCCCAGCTGATGAATTGTTGCATTCGAGTAAACAAATTTTCCTAATCTTTCTGTTCAAGCGCCATCTAC | 7.63 RPM ratio (pull-down/input)
GATGATTGTTCTCCCAGCTGATGAATTACGATCATCGAGTAAACAAATTTTCCTAATCTTTCTGTTCAAGCGCCATCTAC | 0.571 RPM ratio (pull-down/input)
GATGATTGTTCTCCCAGCTGATGAATTAAAGCATTCGAGTAAACAAATTTTCCTAATCTTTCTGTTCAAGCGCCATCTAC | 5.57 RPM ratio (pull-down/input)
GATGATTGTTCTCCCAGCTGATGAATTTCGCATGTCGAGTAAACAAATTTTCCTAATCTTTCTGTTCAAGCGCCATCTAC | 5.75 RPM ratio (pull-down/input)
GATGATTGTTCTCCCAGCTGATGAATTCTATATATCGAGTAAACAAATTTTCCTAATCTTTCTGTTCAAGCGCCATCTAC | 1.18 RPM ratio (pull-down/input)
GATGATTGTTCTCCCAGCTGATGAATTTCATTGGTCGAGTAAACAAATTTTCCTAATCTTTCTGTTCAAGCGCCATCTAC | 1.11 RPM ratio (pull-down/input)
GATGATTGTTCTCCCAGCTGATGAATTTGTTCTCTCGAGTAAACAAATTTTCCTAATCTTTCTGTTCAAGCGCCATCTAC | 2.14 RPM ratio (pull-down/input)
GATGATTGTTCTCCCAGCTGATGAATTCCCATTGTCGAGTAAACAAATTTTCCTAATCTTTCTGTTCAAGCGCCATCTAC | 0.454 RPM ratio (pull-down/input)

Sequence | binding signal
GATGATTGTTCTCCCAGCTGATGAATTGTTTGCGTCGAGTAAACAAATTTTCCTAATCTTTCTGTTCAAGCGCCATCTAC | 6.41 RPM ratio (pull-down/input)
GATGATTGTTCTCCCAGCTGATGAATTATGCGTGTCGAGTAAACAAATTTTCCTAATCTTTCTGTTCAAGCGCCATCTAC | 5.88 RPM ratio (pull-down/input)
GATGATTGTTCTCCCAGCTGATGAATTCCCTCATTCGAGTAAACAAATTTTCCTAATCTTTCTGTTCAAGCGCCATCTAC | 0.325 RPM ratio (pull-down/input)
GATGATTGTTCTCCCAGCTGATGAATTGAATATGTCGAGTAAACAAATTTTCCTAATCTTTCTGTTCAAGCGCCATCTAC | 0.689 RPM ratio (pull-down/input)
GATGATTGTTCTCCCAGCTGATGAATTTTTGCAATCGAGTAAACAAATTTTCCTAATCTTTCTGTTCAAGCGCCATCTAC | 3.95 RPM ratio (pull-down/input)
GATGATTGTTCTCCCAGCTGATGAATTTGGTTGTTCGAGTAAACAAATTTTCCTAATCTTTCTGTTCAAGCGCCATCTAC | 5.35 RPM ratio (pull-down/input)
GATGATTGTTCTCCCAGCTGATGAATTGATCTAATCGAGTAAACAAATTTTCCTAATCTTTCTGTTCAAGCGCCATCTAC | 0.356 RPM ratio (pull-down/input)
GATGATTGTTCTCCCAGCTGATGAATTGATTATGTCGAGTAAACAAATTTTCCTAATCTTTCTGTTCAAGCGCCATCTAC | 1.86 RPM ratio (pull-down/input)
GATGATTGTTCTCCCAGCTGATGAATTTCACGAATCGAGTAAACAAATTTTCCTAATCTTTCTGTTCAAGCGCCATCTAC | 0.212 RPM ratio (pull-down/input)
GATGATTGTTCTCCCAGCTGATGAATTGAGTACTTCGAGTAAACAAATTTTCCTAATCTTTCTGTTCAAGCGCCATCTAC | 0.524 RPM ratio (pull-down/input)
GATGATTGTTCTCCCAGCTGATGAATTGATTGTCTCGAGTAAACAAATTTTCCTAATCTTTCTGTTCAAGCGCCATCTAC | 2.86 RPM ratio (pull-down/input)
GATGATTGTTCTCCCAGCTGATGAATTGCCATCTTCGAGTAAACAAATTTTCCTAATCTTTCTGTTCAAGCGCCATCTAC | 1.07 RPM ratio (pull-down/input)
GATGATTGTTCTCCCAGCTGATGAATTCCTCGCATCGAGTAAACAAATTTTCCTAATCTTTCTGTTCAAGCGCCATCTAC | 0.768 RPM ratio (pull-down/input)
GATGATTGTTCTCCCAGCTGATGAATTCCTGCATTCGAGTAAACAAATTTTCCTAATCTTTCTGTTCAAGCGCCATCTAC | 5.61 RPM ratio (pull-down/input)
GATGATTGTTCTCCCAGCTGATGAATTTAGTATATCGAGTAAACAAATTTTCCTAATCTTTCTGTTCAAGCGCCATCTAC | 2.93 RPM ratio (pull-down/input)
GATGATTGTTCTCCCAGCTGATGAATTGTGTGCGTCGAGTAAACAAATTTTCCTAATCTTTCTGTTCAAGCGCCATCTAC | 2.16 RPM ratio (pull-down/input)
GATGATTGTTCTCCCAGCTGATGAATTGTGTTGTTCGAGTAAACAAATTTTCCTAATCTTTCTGTTCAAGCGCCATCTAC | 8.43 RPM ratio (pull-down/input)
